{"source": "PubChem BioAssay AID463173", "about": "(ICCB-Longwood Screening Facility, Harvard Medical School, 2010)", "note": "About 4,300 (8.3%) of roughly 52,000 compounds were called active. This is one part of a sample in which actives are shown more often than they occur. Unmarked numbers belong to inactive results. Rule as the data show it: active = survival mostly below about 52% (no sharp cut-off); inactive = mostly above about 56%."}
{"system": "DeltatarO mutant", "assay": "growth inhibition of S. aureus wild type versus tarO mutant, primary screen, teichoic acid synthesis inhibitors, RN4220, OD600 (AID 463173)", "settings": "OD600, 18 h, hits give low values, screened at 18.75 µg/mL (by protocol)"}
{"smiles": "CCOC(=O)c1ccc(NC(=O)Cn2c(=O)cc(C(F)(F)F)c3c(C)nn(C)c32)cc1", "survival": "95%"}
{"smiles": "Cn1cc(C(=O)N2CCN(c3cccc(C(F)(F)F)c3)CC2)c2c3ccccc3n(C)c2c1=O", "survival": "20% (active)"}
{"smiles": "O=C(Nc1ccccc1)c1ccc(Cl)c(S(=O)(=O)Nc2ccccc2)c1", "survival": "43% (active)"}
{"smiles": "O=C1OC(Nc2ccc3ncccc3c2)c2ccccc21", "note": "(stereo not given)", "survival": "30% (active)"}
{"smiles": "COc1ccc(C)cc1Nc1c2c(nc3ccccc13)CCC2", "survival": "85%"}
{"smiles": "Cc1ccc2c(c1)cc1c(=O)n(CC(=O)NCc3ccco3)nc(C)n12", "survival": "84%"}
{"smiles": "Cc1ccc(C)c(CSc2nc3ccncc3n2Cc2nc(-c3ccccc3Cl)oc2C)c1", "survival": "71%"}
{"smiles": "CCCCc1ccc(-n2nc3ccc(NC(=O)c4cc5ccccc5o4)cc3n2)cc1", "survival": "72%"}
{"smiles": "COc1ccc(CCCc2nnc(SCC(=O)Nc3cc(F)ccc3C)o2)cc1", "survival": "64%"}
{"smiles": "CCc1ccc(NC(=O)Cn2c(=O)n(-c3ccccc3C)c(=O)c3c2c2cc(OC)ccc2n3C)cc1", "survival": "67%"}
{"smiles": "CCOC(=O)c1ccccc1NC(=O)CN1CCCN(Cc2cccc(Cl)c2)S1(=O)=O", "survival": "101%"}
{"smiles": "COc1ccc(Cn2c(CCC(=O)Nc3ccc(OC)c(Cl)c3)nc3cccnc32)cc1", "survival": "113%"}
{"smiles": "CCc1c(C)nc2cc(-c3cc(OC)cc(OC)c3)nn2c1NCCO", "survival": "95%"}
{"smiles": "NC(=O)CSc1nc2cc3c(cc2c(=O)n1CCCCCC(=O)NCc1ccc2c(c1)OCO2)OCO3", "survival": "81%"}
{"smiles": "Cc1cccc(CC(=O)NC2CC(=O)N(c3cccc(F)c3)C2)c1", "note": "(stereo not given)", "survival": "67%"}
{"smiles": "COc1ccc(N2CCN(C(=O)c3ccc4c(c3)N(Cc3cc(C)ccc3C)C(=O)c3ccccc3S4=O)CC2)cc1", "note": "(stereo not given)", "survival": "85%"}
{"smiles": "CN1C(C(=O)Nc2ccc(F)cc2F)=CC(c2cccs2)=NS1(=O)=O", "survival": "99%"}
{"smiles": "Cc1ccc(Sc2c(C)nn(-c3ccccc3)c2OC(=O)CC(C)C)cc1", "survival": "21% (active)"}
{"smiles": "COc1ccc(-c2cn3nc(N4CCCC(C(=O)Nc5cc(C)cc(C)c5)C4)sc3n2)cc1", "note": "(stereo not given)", "survival": "75%"}
{"smiles": "COc1cc(NC(=O)C2CCN(S(=O)(=O)c3c(C)noc3/C=C/c3c(C)cc(C)cc3C)CC2)cc(OC)c1", "survival": "78%"}
{"smiles": "CC(CNC(=O)c1ccc(Cn2c(SCc3ccccc3)nc3cccnc32)cc1)c1ccccc1", "note": "(stereo not given)", "survival": "69%"}
{"smiles": "Cc1ccc(Cl)cc1NC(=O)C1CCC(CNS(=O)(=O)c2cccc3nsnc23)CC1", "note": "(stereo not given)", "survival": "100%"}
{"smiles": "COC(=O)c1ccc(Cl)cc1NC(=O)NC(C)c1c(-n2cccc2)sc(C)c1C", "note": "(stereo not given)", "survival": "19% (active)"}
{"smiles": "CCOc1ccc(C(=O)NCC(c2ccco2)S(=O)(=O)c2ccc(C)cc2)cc1", "note": "(stereo not given)", "survival": "88%"}
{"smiles": "Cc1c(Cl)cccc1-n1c(SCC(=O)NCc2ccccc2)nc2n[nH]c(C)c2c1=N", "survival": "126%"}
{"smiles": "COc1ccc(-c2cc(C(=O)OC(C)C(=O)c3ccccc3)c3cccc(Cl)c3n2)cc1", "note": "(stereo not given)", "survival": "76%"}
{"smiles": "COc1cccc(-n2nnc3c(sc4nc(C)cc(C)c43)c2=O)c1", "survival": "91%"}
{"smiles": "O=C(NCCc1ccc(Cl)cc1)c1ccc2nc(CCc3ccccc3)oc2c1", "survival": "75%"}
{"smiles": "Cc1cccc(NS(=O)(=O)c2ccc(Cl)c(C(=O)Nc3ccccc3C)c2)c1", "survival": "71%"}
{"smiles": "Cc1ccccc1CS(=O)(=O)Cc1ccc(C(=O)NCc2ccc(F)cc2)o1", "survival": "47% (active)"}
{"smiles": "O=C(NCc1ccccc1Cl)c1cc2cccc3c2n1CCS3", "survival": "115%"}
{"smiles": "COc1ccc(CNC(=O)c2ccc3nc(CCc4ccccc4)oc3c2)cc1", "survival": "0% (active)"}
{"smiles": "CCCN1CCN(CCCNC(=O)c2cc3c(Cl)nc4ccccc4c3s2)CC1", "survival": "116%"}
{"smiles": "OCCNc1nc(-c2cccnc2)nc2ccccc12", "survival": "93%"}
{"smiles": "O=C(Nc1ccc2c(c1)N(C1CCCC1)C(=O)c1ccccc1S2)c1ccc(F)cc1", "survival": "66%"}
{"smiles": "Cc1ccc(NC(=O)CSCc2cc(=O)c3ccccc3[nH]2)c(C)c1", "survival": "116%"}
{"smiles": "CCc1cccc(NC(=O)C2CCC(CNS(=O)(=O)c3ccc(Br)s3)CC2)c1", "note": "(stereo not given)", "survival": "79%"}
{"smiles": "COc1ccc(N=C2SC(C(=O)Nc3ccccc3)CC(=O)N2C)cc1", "note": "(stereo not given)", "survival": "91%"}
{"smiles": "CCc1cc(C=Nc2ccccc2)c(O)s1", "survival": "98%"}
{"smiles": "CCn1c(=O)c2cc(C(=O)NCc3cc(OC)ccc3OC)sc2c2ccccc21", "survival": "54% (active)"}
{"smiles": "CC(C(=O)NC1CC1)N1CCC(N2CCCCC2)CC1", "note": "(stereo not given)", "survival": "98%"}
{"smiles": "COc1ccc(OCC(=O)Nc2ccc(O)c(-c3nc4ccccc4s3)c2)cc1", "survival": "43% (active)"}
{"smiles": "CCc1cccc(NC(=O)Cn2c(=O)n3nc(-c4cccc(F)c4)nc3c3ccccc32)c1", "survival": "52% (active)"}
{"smiles": "COc1ccc(C(=O)Nc2ccc(-c3nc4ncccc4o3)cc2)cc1", "survival": "78%"}
{"smiles": "Cc1ccc2oc(-c3ccc(Cl)c(NC(=O)c4cc5ccccc5o4)c3)nc2c1", "survival": "39% (active)"}
{"smiles": "CC(=O)Nc1ccc(NC(=O)CCc2c(C)nc3c(c(C)nn3-c3ccc(C)cc3)c2C)cc1", "survival": "114%"}
{"smiles": "CC(C)c1ccc(NC(=O)C2CCN(S(=O)(=O)c3cccc4nsnc34)CC2)cc1", "survival": "72%"}
{"smiles": "CC1CCCCN1C(=O)CSc1c2c(nc3cc(Cl)ccc13)CCCC2", "note": "(stereo not given)", "survival": "-6% (active)"}
{"smiles": "O=C(CSCc1ccccc1Cl)N1CCN(c2ccc(F)cc2)CC1", "survival": "46% (active)"}
{"smiles": "CCCC(C(=O)NC1CCCC1)N(Cc1ccccc1)C(=O)Cn1nnc(-c2ccc(C)o2)n1", "note": "(stereo not given)", "survival": "66%"}
{"smiles": "COc1ccccc1CNS(=O)(=O)c1cc(-c2cc(C)no2)ccc1C", "survival": "102%"}
{"smiles": "O=C(NCc1ccc(Cl)cc1)c1cnc2sc(N3CCOCC3)nn2c1=O", "survival": "52% (active)"}
{"smiles": "COc1ccc(Br)cc1CNC(=O)c1ccc2c(c1)nc1n2CCC(C)C1", "note": "(stereo not given)", "survival": "75%"}
{"smiles": "CCOC(=O)c1cc2c(=O)n3ccccc3nc2n(CC2CCCO2)c1=NC(=O)c1ccccc1OCC", "note": "(stereo not given)", "survival": "51%"}
{"smiles": "C=CCNC1CCS(=O)(=O)C1", "note": "(stereo not given)", "survival": "98%"}
{"smiles": "Cc1cc(C)c2c(=O)cc(C(=O)Nc3ccc(S(=O)(=O)Nc4nc(C)cc(C)n4)cc3)oc2c1", "survival": "103%"}
{"smiles": "CCCCc1ccc(NC(=O)Cn2nnc3sc4c(c3c2=O)CCC(C)C4)cc1", "note": "(stereo not given)", "survival": "58%"}
{"smiles": "COc1ccc(C(=O)Nc2ccc(-c3nnc4n3CCCCC4)cc2)cc1", "survival": "0% (active)"}
{"smiles": "CCCCCC[N+]1(CCO)CCOCC1", "survival": "81%"}
{"smiles": "CC(=O)Nc1ccc(S(=O)(=O)Nc2cc(-c3cn4ccccc4n3)ccc2C)cc1", "survival": "67%"}
{"smiles": "S=c1nc(Cc2cccs2)[nH]c2ccccc12", "survival": "100%"}
{"smiles": "COc1ccc2c(c1)c1c(c(=O)n(-c3ccc(OC)c(OC)c3)c(=O)n1Cc1ccc(C)cc1)n2C", "survival": "73%"}
{"smiles": "CCOC(=O)N1CCC(NC(=O)c2ccc3c(c2)N(Cc2ccccc2)C(=O)c2ccccc2S3(=O)=O)CC1", "survival": "52%"}
{"smiles": "Cc1cccc(NC2=CC(c3cccc(Br)c3)N(c3cccc(C)c3)C2=O)c1", "note": "(stereo not given)", "survival": "137%"}
{"smiles": "CCCCn1c(SCC(=O)NCc2ccc(C)cc2)nc2c(sc3ccccc32)c1=O", "survival": "89%"}
{"smiles": "COc1ccc(NC(=O)/C(C#N)=C/c2ccc(C)o2)cc1", "survival": "77%"}
{"smiles": "Cc1ccccc1N1CCN(S(=O)(=O)c2nnc(NC(=O)c3ccc(Cl)cc3)s2)CC1", "survival": "43% (active)"}
{"smiles": "COC(=O)c1sc2cccc(F)c2c1S(=O)(=O)NCc1ccc(F)cc1", "survival": "103%"}
{"smiles": "O=C(COc1ccc(Cl)cc1)Nc1nnc(S(=O)(=O)N2CCCCCC2)s1", "survival": "55% (active)"}
{"smiles": "CCOc1ccc(C2CC(=O)c3c([nH]c(C(=O)OCCOc4ccccc4)c3C)C2)cc1", "note": "(stereo not given)", "survival": "72%"}
{"smiles": "Cc1ccc(-c2nn3c(-c4ccccc4C)nnc3c3ccccc23)cc1", "survival": "40%"}
{"smiles": "Cc1csc2nc(COC(=O)c3cccc(NC(=O)COc4ccc(Cl)cc4)c3)cc(=O)n12", "survival": "94%"}
{"smiles": "Cc1cc(C)cc(OCC(=O)N(Cc2ccc(Cl)cc2)C2CCS(=O)(=O)C2)c1", "note": "(stereo not given)", "survival": "59%"}
{"smiles": "CCNc1sc(S(C)(=O)=O)nc1S(=O)(=O)c1ccc(C)cc1", "survival": "125%"}
{"smiles": "COc1ccc(N2CCN(C(=O)c3ccc(NC(=O)c4nsc5ccccc45)cc3)CC2)cc1", "survival": "84%"}
{"smiles": "Cc1ccc(C2=Nc3ccccc3N(CC(=O)NCc3ccc(Cl)cc3)C(=O)C2)cc1C", "survival": "55%"}
{"smiles": "Cc1cc(C)cc(NC(=O)N2CCN(c3cc(-c4noc(C)n4)ccc3C)CC2)c1", "survival": "87%"}
{"smiles": "O=C(NCc1ccncc1)C1CCN(C(=O)c2cccc(Cl)c2)CC1", "survival": "74%"}
{"smiles": "CC(=O)c1cccc(NC(=O)CCn2nc(C)c(S(=O)(=O)N3CCCCC3)c2C)c1", "survival": "134%"}
{"smiles": "CCN1CCN(C(=O)Cn2ncc3c4ccccc4n(Cc4c(C)cc(C)cc4C)c3c2=O)CC1", "survival": "124%"}
{"smiles": "Clc1cccc(-n2ncc3c(NCCc4ccccc4)ncnc32)c1", "survival": "94%"}
{"smiles": "Cc1ccc(C)c(CN2C(=O)c3ccccc3S(=O)(=O)c3ccc(C(=O)N4CCCCC4)cc32)c1", "survival": "61%"}
{"smiles": "CCc1ccc2nc(N(CCN(CC)CC)C(=O)c3ccco3)sc2c1", "survival": "54%"}
{"smiles": "Cc1cccc(-c2nc3c4ccccc4nc(NCc4ccccc4Cl)n3n2)c1", "survival": "138%"}
{"smiles": "O=C(CSc1nc2ccccc2nc1Cc1ccc(Cl)cc1)N1CCN(c2ccccc2F)CC1", "survival": "71%"}
{"smiles": "COC(=O)c1ccc(NC(=O)CC2C(=O)N(c3cccc(C)c3)C(=O)N2Cc2ccco2)cc1", "note": "(stereo not given)", "survival": "92%"}
{"smiles": "CCC(C)NC(=O)C1CCCN(S(=O)(=O)c2ccc(C)c(Cl)c2)C1", "note": "(stereo not given)", "survival": "94%"}
{"smiles": "Cc1c(NC(=O)c2ccc(-c3ccc(F)cc3)o2)cccc1-c1nc2ncccc2o1", "survival": "55%"}
{"smiles": "COc1ccc(OC)c(C2Nc3c(C)cc(C)cc3-c3cc(C)nn32)c1", "note": "(stereo not given)", "survival": "-3% (active)"}
{"smiles": "CCOc1ccc(C(=O)Nc2c(C(=O)Nc3ccccc3OC)oc3ccccc23)cc1OCC", "survival": "65%"}
